Experimental findings from PubChem BioAssay AID618 (Sanford-Burnham Center for Chemical Genomics, 2007) are described below.

The structures appear in SMILES notation. Screen size: about 87,000 compounds; about 540 (0.62%) were called active. No rule for the calls is given here. Shown is part of a subset that was picked to be rich in actives. Measured potencies and affinities stand elsewhere.

This experiment can be described thus: MT1-MMP gene expression reporter suppression – cell-based, luciferase reporter, luminescence (AID 618).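 Also: actives suppress MT1-MMP promoter-driven transcription so potencies describe inhibitors.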 Particulars: MT1-MMP promoter luciferase reporter cells. On the technique in general: A reporter such as luciferase makes a cellular process visible.
On to `COc1ccc(C)cc1S(=O)(=O)N(C)CC(=O)Nc1ccc2c(c1)OCO2`, for which the result was inactive.
As to `CC1=CC(=C2C(=O)c3ccccc3C2=O)C=C(C)O1`, the molecule was classed as inactive.
For `C=CCOC(=O)C1=C(C)NC(=O)NC1c1cn(-c2ccccc2)nc1-c1cccs1` (stereo not drawn), the result was inactive.
`CCOC(=O)c1ccc(CC(=O)c2oc3cc(O)ccc3c2C)o1`: the call was inactive.
Consider `CCOC(=O)CN(C(=O)Cn1nnc2ccccc21)C(C(=O)NCCOC)c1ccccc1C` (stereo not drawn), for which the molecule was called inactive.
As for `CCCN1Cc2cccc(C(=O)NCc3ccc4c(c3)OCO4)c2C1=O`, the call was inactive.
In the case of `Cc1ccc(C(=O)Nc2cc(Cl)ccc2N2CCCCC2)s1`, the call was inactive.
For the molecule `CO/N=C/C(=N\Nc1ccc(OC)cc1)C(=O)c1ccc(OC)cc1`, the call was inactive.
As to `CC(C(=O)NC(=O)NC1CCCCC1)N1CCN(c2ccccn2)CC1` (stereo not drawn), the call was inactive.
Under `COc1cc(NC(=O)CN(c2ccc(C)cc2)S(=O)(=O)c2c(C)nn(C)c2C)cc(OC)c1` stands “inactive”.
The same measure for `c1coc(-c2nnc(NC3=NCCC3)o2)c1`: “inactive”; for `O=C(COC(=O)c1cccs1)c1ccc2ccccc2c1`: “inactive”.
Consider `c1ccc(Nc2ccccn2)cc1`, for which the molecule was called inactive.
In the case of `CCCC(=O)N1CC(=O)Nc2ccc(F)cc2C1c1ccccc1` (stereo not drawn), the outcome was inactive.
Consider `C=CCn1c(SCc2c(C)noc2C)nc2cc(C(=O)O)ccc2c1=O`, for which the outcome was inactive.
Under `Cc1cc(NC(=O)CSc2nc3c(sc4ccccc43)c(=O)n2CCc2ccccc2)n[nH]1` stands “inactive”.
Regarding `COc1ccc(-c2noc(CCC(=O)Nc3nc4ccccc4s3)n2)cc1`, the call was inactive.
The same measure for `CCOc1ccccc1N(C(=O)CNS(=O)(=O)c1ccccc1)C(CC)C(=O)NCc1ccco1` (stereo not drawn): “inactive”; for `N#Cc1c(/N=C/c2ccc(Br)s2)sc2c1CCC2`: “inactive”.
The same measure for `Clc1ccc(-c2nnc(SCc3ccon3)o2)c(Cl)c1`: “active”; for `CN(C)S(=O)(=O)N1CCN(C(=O)N2CCOCC2)CC1`: “inactive”; for `Cc1ccc(C(C)C)c(OCCN)c1`: “inactive”.
As to `Cc1ccc(-n2nc(C)c3c(C)cc(=O)[nH]c32)cc1`, the molecule was classed as inactive.
With `Cc1cc2nc(NC3=NCN(CCCN4CCOCC4)CN3)nc(C)c2cc1C`, the result was inactive.
In the case of `O=c1oc2ccccc2n1CCCOc1ccccc1`, the outcome was inactive.
As for `OC(CCN1CCCC1)(c1ccccc1)C1CCCCC1` (stereo not drawn), the molecule was called inactive.
Under `COc1ccc(-c2n[nH]c(C)c2-c2cc(OC)ccc2O)cc1` stands “inactive”.
Regarding `Clc1ccc2nc(N3CCCCC3)sc2c1`, the result was inactive.
Under `Oc1c(CN2CCOCC2)cc(COCc2ccccc2)c2cccnc12` stands “inactive”.
On to `N#CCc1nc2n(n1)Cc1ccccc1-2`, for which the result was inactive.
Regarding `COc1cccc(C(=O)Cn2c(=N)n(C)c3ccccc32)c1`, the molecule was called active.
Consider `C/C=C/c1ccc(OCCCNC)c(OC)c1`, for which the molecule was classed as inactive.
Under `Nc1cccc(-c2nc3ccccc3[nH]2)c1` stands “inactive”.
Take `CCOC(=O)c1ccc2nc3c(cc2c1)CCS3`: the molecule was classed as inactive.
As to `COc1cc(C)c(C(C)C)cc1S(=O)(=O)n1ccnc1`, the call was inactive.
For `COc1cccc(OCCSc2nnc3sc4ccccc4n23)c1`, the call was inactive.
As to `CCOc1ccc2nc(-c3ccccc3)[nH]c2c1`, the molecule was classed as inactive.
Under `Cc1cc(C(=O)Cn2nnc(-c3ccc(Cl)cc3)n2)c(C)n1CC1CCCO1` (stereo not drawn) stands “inactive”; under `CCCC(=O)Nc1ccc(Cl)c(NC(=O)c2cccnc2)c1`, “inactive”.
With `COC(=O)[C@H](C)NC(=O)Nc1ccccc1F`, the outcome was inactive.
Regarding `COc1cccc(C=Nc2ccc3c(c2)OCCO3)c1O`, the molecule was called inactive.
For the molecule `COc1ccc(C2=NN(CN3C(=O)C(=O)c4ccccc43)C(c3ccc(C)cc3)C2)cc1` (stereo not drawn), the molecule was called inactive.
Take `CC1=C(C)C(=O)N(c2ccc(C(=O)O)cc2)C1=O`: the molecule was classed as inactive.
Under `CCOc1nc(C)ccc1-c1noc(-c2ccco2)n1` stands “inactive”; under `Cc1cc(S(=O)(=O)N(Cc2ccc(F)cc2)CC2CCCO2)ccc1-n1cnnn1` (stereo not drawn), “inactive”; under `CCC1=C2CC[C@H]3C(=O)N(c4ccccc4)C(=O)[C@H]3[C@H]2[C@@]2(Cc3ccccc3)C(=O)N(CC(=O)OC)C(=O)N2C1=O`, “inactive”.
With `Cc1ccc(-c2nnc(SCC(=O)N3CCCC3)o2)cc1C`, the outcome was inactive.
Consider `CC1=CC(C)(C)N(C(=O)CN2C(=O)c3ccccc3C2=O)c2ccccc21`, for which the call was inactive.
The same measure for `Cc1c(C(=O)c2ccc(Cl)cc2Cl)cnc2cc3c(cc12)OCO3`: “inactive”; for `Cc1ccc2nc(-c3ccccc3)cn2c1`: “active”; for `CCN(CCNC(=O)C1CCN(c2nnc(-n3cccc3)s2)CC1)c1ccccc1`: “inactive”.
For the molecule `Cc1ccc(C(=O)NNS(=O)(=O)c2ccccc2[N+](=O)[O-])cc1`, the call was inactive.
For `COc1ccccc1C(=O)Nc1ccc2c(c1)nc(CN1CCN(C(C)=O)CC1)n2C`, the outcome was inactive.
As to `OC(CCCCN1CCCCC1)c1ccccc1` (stereo not drawn), the outcome was inactive.
On to `O=C(Nc1ccc2c(c1)OCO2)C1CCCCN1S(=O)(=O)c1ccccc1` (stereo not drawn), for which the call was inactive.
The same measure for `O=C(O)CCn1c(=S)oc2ccccc21`: “inactive”; for `COc1ccccc1NC(=S)NNC(=O)c1ccccc1`: “inactive”.
The same measure for `Cc1c(C(=O)OC2CCC(C)CC2)[nH]c2c1C(=O)CCC2` (stereo not drawn): “inactive”; for `Cc1cc(C(=O)CSc2nc3ccccc3[nH]2)c(C)n1C`: “inactive”; for `O=C(c1ccc(CS(=O)(=O)c2ccccc2)o1)N1CCOCC1`: “inactive”.
The same measure for `NC(=O)c1ccccc1N/C=C/C(=O)c1ccc(F)cc1`: “inactive”.
Regarding `COC(=O)CCn1nnc(-c2ccc(C)cc2)n1`, the molecule was called inactive.
Regarding `Cc1nc2ccc3nc(NC(=O)C4COc5ccccc5O4)sc3c2s1` (stereo not drawn), the result was inactive.
In the case of `COc1ccc(OCc2nc3ccccc3[nH]2)cc1`, the result was inactive.
Take `CCN1CCN(CCNC(=O)CS(=O)(=O)Cc2nc(-c3ccc(C)cc3)oc2C)CC1`: the outcome was inactive.
Regarding `O=S(=O)(c1ccc2c(c1)C(=NO)c1cc(S(=O)(=O)N3CCCCC3)ccc1-2)N1CCCCC1`, the molecule was called active.
On to `CCC(OC(=O)c1cc2sccc2n1C)C(=O)NCC1CCCO1` (stereo not drawn), for which the call was inactive.
`CN(C)CCNC(=O)c1coc(=O)c(Br)c1`: the result was inactive.
`O=C(O)Cc1ccc(NC(=O)c2ccc(NC(=O)c3ccco3)cc2)cc1`: the molecule was classed as inactive.
Take `Cc1ccc2nc(N/N=C\c3ccc([N+](=O)[O-])o3)nc(-c3ccccc3)c2c1`: the result was inactive.
Regarding `CC(=O)N(C(C)=O)C1=C(C#N)C2(CCCCC2)Cc2ccccc21`, the result was inactive.
As for `COc1cc(N2CCCC2)c(OC)cc1/C=c1/sc2nc3ccccc3n2c1=O`, the result was inactive.
The same measure for `COc1ccccc1C(=O)Nc1nnc(-c2ccco2)s1`: “inactive”; for `CCOc1cc(N2CCOCC2)c(OCC)cc1NS(=O)(=O)c1ccc(Cl)s1`: “active”.
Take `CC1CCCN(S(=O)(=O)c2ccc(NC(=O)CN3CCN(C)CC3)cc2)C1` (stereo not drawn): the outcome was inactive.
Turning to `CCOC(=O)CSC1=C(C#N)C(c2ccc(C)s2)CC(=O)N1` (stereo not drawn), the molecule was called active.
Consider `O=C(CN1CCOCC1)Nc1c2c(nc3ccccc13)N(Cc1ccccc1)CC2`, for which the molecule was called inactive.
As for `CN(CC(=O)NCCN1CCCCCC1)S(=O)(=O)c1cccc2nsnc12`, the result was inactive.
On to `COc1ccc(C(c2sc3nc(C)nn3c2O)N2CC(C)OC(C)C2)cc1OC` (stereo not drawn), for which the molecule was called inactive.
Take `Cc1c(C(=O)OCC2CCCO2)[nH]c2c1C(=O)CC(c1ccco1)C2` (stereo not drawn): the result was inactive.
Regarding `CCC(=O)N1CCNC(=O)C1CC(=O)Nc1ccc(C)c(Cl)c1` (stereo not drawn), the molecule was classed as inactive.
With `CCN1CCN(C(=O)c2cc3cc4ccc(OC)cc4nc3s2)CC1`, the molecule was classed as inactive.
As to `Cc1cc(SCc2cc(=O)[nH]c3ccccc23)nc2ccccc12`, the call was inactive.
Take `O=C(O)c1ccccc1NC(=O)C1CCCO1` (stereo not drawn): the result was inactive.
Consider `c1ccc(Cn2c(-c3cncs3)nc3ccccc32)cc1`, for which the molecule was called inactive.
Turning to `CN1CCC(NC(=O)c2cccs2)CC1`, the molecule was classed as inactive.
Under `O=C(NCc1ccc2c(c1)OCO2)c1c[nH]c2ccc(S(=O)(=O)N3CCOCC3)cc2c1=O` stands “inactive”.
Under `CCc1nn2cc(-c3ccccc3)nc2s1` stands “active”.
On to `Fc1ccc(-c2nnc(NC3=NCCCCC3)o2)cc1`, for which the result was active.
Under `C=CCn1c(SCC(=C)C)nc2c1c(=O)[nH]c(=O)n2C` stands “inactive”.
For the molecule `CCOC(=O)COc1nc(Nc2ccccc2C)nc(N(C)C)n1`, the result was inactive.
For the molecule `O=C(Oc1ccc2ccccc2c1)c1ccco1`, the molecule was called inactive.
As to `Nc1nonc1C(=O)NCCNCc1cc(Br)ccc1OCc1ccccc1F`, the result was active.
Take `N#Cc1c(NC(=O)CSc2nc(N)cc(=O)[nH]2)sc2c1CCCCCC2`: the call was inactive.
On to `CC(=O)c1ccc(Oc2cc(C)nc(-n3nc(C)cc3C)n2)cc1`, for which the call was active.
On to `CCNc1nc(Oc2ccc(=O)[nH]n2)nc(N2CCOCC2)n1`, for which the result was inactive.
Under `COc1ccc(CCNc2oc(-c3ccco3)nc2C#N)cc1` stands “inactive”.
Under `CCc1ccc2[nH]c(=O)c(C(c3nnnn3Cc3ccccc3)N3CCOCC3)cc2c1` (stereo not drawn) stands “inactive”; under `COc1ccccc1NC(=O)CC1C(=O)NCCN1C(=O)Nc1ccc(Cl)c(Cl)c1` (stereo not drawn), “inactive”.
In the case of `Cc1ccc(-n2c(SCC(=O)NCc3ccco3)nnc2-c2cccnc2)c(C)c1`, the call was inactive.
On to `COc1ccccc1NC(=O)CSc1nccc(=O)[nH]1`, for which the outcome was inactive.
As for `CC(=O)Oc1ccc2oc(C)c(C(=O)N3CCOCC3)c2c1`, the molecule was classed as inactive.
As to `O=C(Nc1ccc2c(c1)OCCO2)C1CCCN(c2ncccn2)C1` (stereo not drawn), the call was active.
In the case of `Cc1nn(Cc2nc(-c3cccs3)no2)c(C)c1Br`, the outcome was inactive.
Regarding `CCOC(=O)N1CCC(NC(=O)c2ccc3c(c2)sc2nc(-c4cccc(OC)c4)cn23)CC1`, the molecule was called inactive.
With `CS(=O)(=O)c1nc(-c2ccccc2)cc(C(F)(F)F)n1`, the molecule was called active.
As to `O=C(CCl)N(c1ccc(Cl)cc1)c1c[nH]c2ccccc12`, the molecule was called active.
With `CCCn1c(=O)c2ccccc2n2c(SCC(=O)c3cc(C)n(CCOC)c3C)nnc12`, the molecule was classed as inactive.
The same measure for `O=C(Cn1cnc2ccccc2c1=O)OCC(=O)c1ccc2c(c1)OCCO2`: “inactive”; for `O=S(=O)(Nc1ccc(-c2nc3cccnc3s2)cc1)c1cccs1`: “inactive”; for `COc1cccc(C=Nc2cc(C)on2)c1O`: “inactive”.
For the molecule `CCn1ncc(Br)c1C(=O)Nc1ccc(Cl)cn1`, the call was inactive.
With `Oc1ccc(CN2CCc3ccccc3C2)c2cccnc12`, the outcome was inactive.
`COc1ccc2[nH]c3c(c2c1)CCn1c-3nc2ccccc2c1=O`: the result was active.
As to `COc1ccc(-c2cc3nc4c(c(=O)n3[nH]2)CCC4)cc1`, the result was inactive.
The same measure for `COc1ccc(-c2nnc(SCC(=O)N3c4ccccc4Sc4ccccc43)o2)cc1`: “inactive”; for `O=C(Nc1ccc(O)cc1)C1CCCO1` (stereo not drawn): “inactive”.
As to `COc1ccc(C(=O)Nc2ccccn2)cc1`, the molecule was classed as inactive.
As to `CCN(CC)S(=O)(=O)c1ccc(C2CNC(=O)C2)cc1` (stereo not drawn), the outcome was inactive.
Turning to `CCN(Cc1ccccc1)S(=O)(=O)c1ccc2oc(C(=O)O)c(C)c2c1`, the outcome was inactive.
As for `CCOC(=O)c1cc(-c2ccccc2)n(CC(=O)N2CCCC2)c1C`, the call was inactive.
The same measure for `c1ccc2nc(-c3nc4ccccc4o3)ccc2c1`: “active”; for `CCOC(=O)c1sc2nc(C)cc(C)c2c1N`: “inactive”.
